Source: the supplement of paper PMC10849652
Targets with a hit are over-represented here; the source holds about 7,900 in all. About 0.6% of all pairs of compound and target were hits.

Each target was assayed with C1=CC2=C(C=CC(=C2)/C=C\3/C(=O)NC(=NCC4=CC=CS4)S3)N=C1 (assay: log2 fold change, soluble protein after heating vs DMSO (PISA); higher = thermal stabilisation; K562 cells, 10 uM, 30 min; active = over 0.2 and 3.5 SD of the protein, either way, in both replicates (recomputed)).
Outline: (§1)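 Aliquots of K562 cells (2×10^6 cells/mL) treated with 10 μM compound for 30 min were heated for 3 min over 48°C-58°C. After pooling and extraction in PBS with 0.5% NP-40 at 4°C, soluble protein from a 21,000xg, 90 min spin was quantified by TMTpro 16plex LC-MS/MS with channel sums equalised. Thermal stability is expressed against control samples, from duplicates, as a log2 fold change.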

UniProt P52597, sequence (P52597 whole entry, looked up): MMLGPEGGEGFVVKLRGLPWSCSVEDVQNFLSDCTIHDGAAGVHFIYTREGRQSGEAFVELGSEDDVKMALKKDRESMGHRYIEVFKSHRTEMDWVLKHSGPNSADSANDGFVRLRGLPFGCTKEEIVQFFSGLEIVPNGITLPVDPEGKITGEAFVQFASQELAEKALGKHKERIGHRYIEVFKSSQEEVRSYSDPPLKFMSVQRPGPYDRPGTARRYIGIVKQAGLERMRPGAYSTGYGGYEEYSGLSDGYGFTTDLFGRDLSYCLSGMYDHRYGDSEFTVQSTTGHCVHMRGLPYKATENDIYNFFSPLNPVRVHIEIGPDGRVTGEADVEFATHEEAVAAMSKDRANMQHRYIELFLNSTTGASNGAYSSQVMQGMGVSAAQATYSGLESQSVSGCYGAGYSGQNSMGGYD
UniProt O15228, sequence (O15228 whole entry, looked up): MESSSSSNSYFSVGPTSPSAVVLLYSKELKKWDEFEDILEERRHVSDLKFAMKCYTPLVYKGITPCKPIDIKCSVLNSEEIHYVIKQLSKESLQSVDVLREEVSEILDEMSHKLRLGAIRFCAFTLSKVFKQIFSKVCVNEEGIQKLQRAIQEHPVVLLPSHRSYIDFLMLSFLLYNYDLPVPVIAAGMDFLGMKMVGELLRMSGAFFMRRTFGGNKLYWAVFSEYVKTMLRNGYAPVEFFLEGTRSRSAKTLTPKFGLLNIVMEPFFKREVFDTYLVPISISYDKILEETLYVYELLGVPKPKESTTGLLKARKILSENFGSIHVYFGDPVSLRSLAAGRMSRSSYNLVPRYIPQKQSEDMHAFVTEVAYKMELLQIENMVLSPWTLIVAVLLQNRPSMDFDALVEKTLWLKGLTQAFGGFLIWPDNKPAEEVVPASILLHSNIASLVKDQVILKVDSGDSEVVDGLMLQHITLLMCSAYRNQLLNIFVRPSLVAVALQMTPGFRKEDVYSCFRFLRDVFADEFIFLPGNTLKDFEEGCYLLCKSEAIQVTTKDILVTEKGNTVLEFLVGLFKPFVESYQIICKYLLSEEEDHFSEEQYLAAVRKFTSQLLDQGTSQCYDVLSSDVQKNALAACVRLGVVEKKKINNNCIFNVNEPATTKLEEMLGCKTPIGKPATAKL
UniProt P22830, sequence (P22830 whole entry, looked up): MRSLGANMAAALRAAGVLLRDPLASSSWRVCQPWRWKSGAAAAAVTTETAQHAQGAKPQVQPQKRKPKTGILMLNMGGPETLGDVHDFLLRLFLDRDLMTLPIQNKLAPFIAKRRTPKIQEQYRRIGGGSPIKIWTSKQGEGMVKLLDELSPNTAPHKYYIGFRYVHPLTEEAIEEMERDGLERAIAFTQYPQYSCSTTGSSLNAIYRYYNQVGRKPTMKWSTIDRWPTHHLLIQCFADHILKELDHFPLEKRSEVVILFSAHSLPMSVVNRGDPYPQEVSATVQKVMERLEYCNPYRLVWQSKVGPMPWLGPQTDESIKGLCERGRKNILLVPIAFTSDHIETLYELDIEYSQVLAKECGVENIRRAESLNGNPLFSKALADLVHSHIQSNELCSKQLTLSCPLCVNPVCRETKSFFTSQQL
UniProt Q12894, sequence (Q12894 whole entry, looked up): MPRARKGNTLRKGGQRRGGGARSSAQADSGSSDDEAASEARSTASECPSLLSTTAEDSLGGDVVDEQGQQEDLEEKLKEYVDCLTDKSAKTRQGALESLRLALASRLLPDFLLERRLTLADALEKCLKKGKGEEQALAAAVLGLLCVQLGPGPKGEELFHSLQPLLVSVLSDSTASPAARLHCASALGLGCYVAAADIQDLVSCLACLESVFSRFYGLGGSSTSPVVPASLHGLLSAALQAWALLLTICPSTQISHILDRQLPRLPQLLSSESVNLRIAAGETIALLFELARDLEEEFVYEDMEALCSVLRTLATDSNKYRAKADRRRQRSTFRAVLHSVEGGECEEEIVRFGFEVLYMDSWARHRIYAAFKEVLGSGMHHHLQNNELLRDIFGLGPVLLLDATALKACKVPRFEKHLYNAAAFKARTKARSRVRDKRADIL
UniProt P06865, sequence (P06865 whole entry, looked up): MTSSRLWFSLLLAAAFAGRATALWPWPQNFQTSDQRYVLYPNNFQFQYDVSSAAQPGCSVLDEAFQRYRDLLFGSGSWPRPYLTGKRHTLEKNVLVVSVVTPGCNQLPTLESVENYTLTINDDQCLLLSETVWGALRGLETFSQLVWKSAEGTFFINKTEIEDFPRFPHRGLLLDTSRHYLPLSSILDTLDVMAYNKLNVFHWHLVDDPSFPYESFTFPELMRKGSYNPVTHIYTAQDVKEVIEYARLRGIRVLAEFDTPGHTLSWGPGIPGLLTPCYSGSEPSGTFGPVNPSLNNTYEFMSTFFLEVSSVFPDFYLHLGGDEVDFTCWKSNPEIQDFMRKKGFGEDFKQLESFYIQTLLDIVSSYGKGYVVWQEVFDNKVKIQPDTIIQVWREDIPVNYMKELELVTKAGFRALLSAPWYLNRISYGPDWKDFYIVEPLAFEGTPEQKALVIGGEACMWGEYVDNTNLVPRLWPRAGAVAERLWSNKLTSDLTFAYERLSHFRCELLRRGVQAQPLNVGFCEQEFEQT
UniProt P30711, sequence (P30711 whole entry, looked up): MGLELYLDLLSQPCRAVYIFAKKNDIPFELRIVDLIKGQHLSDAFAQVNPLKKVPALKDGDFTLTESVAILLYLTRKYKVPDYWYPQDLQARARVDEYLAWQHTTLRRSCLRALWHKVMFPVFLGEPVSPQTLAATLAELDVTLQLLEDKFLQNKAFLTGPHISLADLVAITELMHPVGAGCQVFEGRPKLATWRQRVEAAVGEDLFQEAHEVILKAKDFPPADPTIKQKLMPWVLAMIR
UniProt P04035, sequence (P04035 whole entry, looked up): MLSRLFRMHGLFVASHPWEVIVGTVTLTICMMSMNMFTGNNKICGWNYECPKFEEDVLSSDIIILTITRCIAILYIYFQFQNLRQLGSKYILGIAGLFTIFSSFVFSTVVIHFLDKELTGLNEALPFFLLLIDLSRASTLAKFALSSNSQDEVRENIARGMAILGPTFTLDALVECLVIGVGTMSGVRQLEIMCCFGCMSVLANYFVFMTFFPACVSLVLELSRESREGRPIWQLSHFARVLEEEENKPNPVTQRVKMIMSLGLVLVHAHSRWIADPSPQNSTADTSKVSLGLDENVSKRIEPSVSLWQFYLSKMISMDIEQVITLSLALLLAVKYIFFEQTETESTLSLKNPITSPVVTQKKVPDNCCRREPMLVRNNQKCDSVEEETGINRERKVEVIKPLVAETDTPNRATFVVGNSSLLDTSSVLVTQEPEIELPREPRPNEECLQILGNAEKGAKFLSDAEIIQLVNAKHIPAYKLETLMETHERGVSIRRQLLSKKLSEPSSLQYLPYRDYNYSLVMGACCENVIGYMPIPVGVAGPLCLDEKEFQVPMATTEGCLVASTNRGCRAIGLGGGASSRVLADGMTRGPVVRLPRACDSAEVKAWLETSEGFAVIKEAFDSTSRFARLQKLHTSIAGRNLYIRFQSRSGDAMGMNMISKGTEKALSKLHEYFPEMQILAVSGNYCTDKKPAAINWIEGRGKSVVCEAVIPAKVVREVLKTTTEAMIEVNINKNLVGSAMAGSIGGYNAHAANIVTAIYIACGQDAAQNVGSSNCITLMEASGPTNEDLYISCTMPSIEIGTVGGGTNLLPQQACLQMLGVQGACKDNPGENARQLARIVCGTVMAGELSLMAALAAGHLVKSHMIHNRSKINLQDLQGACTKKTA
UniProt P09211, sequence (P09211 whole entry, looked up): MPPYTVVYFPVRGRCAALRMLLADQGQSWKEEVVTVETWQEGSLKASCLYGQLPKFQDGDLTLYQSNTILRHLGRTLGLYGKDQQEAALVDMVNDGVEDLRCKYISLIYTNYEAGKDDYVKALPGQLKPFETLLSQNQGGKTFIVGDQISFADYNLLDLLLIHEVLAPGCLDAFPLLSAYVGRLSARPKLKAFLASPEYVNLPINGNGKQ
UniProt P15104, sequence (P15104 whole entry, looked up): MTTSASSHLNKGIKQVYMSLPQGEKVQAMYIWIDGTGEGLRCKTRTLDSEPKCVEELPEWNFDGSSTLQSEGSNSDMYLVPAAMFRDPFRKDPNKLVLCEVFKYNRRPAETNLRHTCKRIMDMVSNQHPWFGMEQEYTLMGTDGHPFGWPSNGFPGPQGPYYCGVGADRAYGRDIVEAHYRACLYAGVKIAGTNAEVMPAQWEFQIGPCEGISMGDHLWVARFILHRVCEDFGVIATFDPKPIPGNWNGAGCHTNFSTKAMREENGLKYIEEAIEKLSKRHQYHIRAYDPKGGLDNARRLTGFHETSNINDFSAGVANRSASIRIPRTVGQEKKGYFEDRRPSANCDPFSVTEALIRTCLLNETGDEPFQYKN
UniProt P48507, sequence (P48507 whole entry, looked up): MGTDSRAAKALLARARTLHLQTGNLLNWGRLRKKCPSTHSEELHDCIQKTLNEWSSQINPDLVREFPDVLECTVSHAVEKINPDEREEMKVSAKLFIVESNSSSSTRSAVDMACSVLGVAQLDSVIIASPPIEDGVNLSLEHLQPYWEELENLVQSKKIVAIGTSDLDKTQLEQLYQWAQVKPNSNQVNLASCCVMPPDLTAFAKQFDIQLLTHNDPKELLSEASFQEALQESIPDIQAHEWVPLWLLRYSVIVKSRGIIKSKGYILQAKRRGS
UniProt P22087, sequence (P22087 whole entry, looked up): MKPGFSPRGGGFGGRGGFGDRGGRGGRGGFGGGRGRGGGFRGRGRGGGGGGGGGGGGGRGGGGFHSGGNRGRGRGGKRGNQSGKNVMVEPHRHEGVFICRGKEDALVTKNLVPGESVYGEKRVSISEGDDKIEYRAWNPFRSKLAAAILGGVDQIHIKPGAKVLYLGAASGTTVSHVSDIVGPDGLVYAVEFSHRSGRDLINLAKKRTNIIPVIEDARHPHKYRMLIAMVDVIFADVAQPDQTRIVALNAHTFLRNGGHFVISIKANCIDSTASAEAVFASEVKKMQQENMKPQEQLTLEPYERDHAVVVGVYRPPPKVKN
UniProt Q9H0R8, sequence (Q9H0R8 whole entry, looked up): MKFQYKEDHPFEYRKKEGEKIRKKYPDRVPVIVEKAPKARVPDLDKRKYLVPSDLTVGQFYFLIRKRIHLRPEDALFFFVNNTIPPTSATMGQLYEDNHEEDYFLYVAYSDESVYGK

log2 fold change, inactive:
GSK3B isoform 2 (UniProt P49841) 0.038
GDI1 (UniProt P31150) 0.007
HMGCR isoform 3 (UniProt P04035) -0.038
FBL (UniProt P22087) -0.102
HMG20A (UniProt Q9NP66) -0.281
HDAC2 (UniProt Q92769) 0.006
GCLM (UniProt P48507) -0.078
H1FX (UniProt Q92522) -0.12
HMGN1 (UniProt P05114) -0.114
GDPD1 (UniProt Q8N9F7) -0.015
IFT74 (UniProt Q96LB3) 0.087
GLCCI1 (UniProt Q86VQ1) 0.091
GSTP1 (UniProt P09211) 0.041
HNRNPF (UniProt P52597) -0.098
HSPA8 (UniProt E9PK54) 0
GNPAT (UniProt O15228) 0.073
GTF2E1 (UniProt P29083) 0.094
H2AFX (UniProt P16104) 0.014
FOXK1 (UniProt P85037) 0.425
GABARAPL1 isoform 2 (UniProt Q9H0R8) 0.074
HOOK3 (UniProt Q86VS8) 0.055
FECH isoform 2 (UniProt P22830) 0.162
HPCAL1 (UniProt P37235) 0
GOLPH3 (UniProt Q9H4A6) 0.011
HIST2H2BF isoform 2 (UniProt Q5QNW6) 0.048
HDAC7 isoform 5 (UniProt Q8WUI4) -0.126
HEXA (UniProt P06865) 0.024
HDAC6 (UniProt Q9UBN7) 0.041
IFRD2 isoform 2 (UniProt Q12894) 0.048
GSTT1 (UniProt P30711) 0.114
H2AZ1 (UniProt P0C0S5) -0.087
HSD17B12 (UniProt Q53GQ0) 0.025
GNAS (UniProt Q5JWF2) 0.026
GLA (UniProt P06280) -0.018
GLUL (UniProt P15104) -0.006

The targets below were run with C1=CC2=NC=CN=C2C=C1/C=C/3\C(=O)NC(=O)S3 in the same assay as above.
Outline: as §1

log2 fold change, inactive:
GSK3B isoform 2 (UniProt P49841) -0.013
GDI1 (UniProt P31150) 0.007
HMGCR isoform 3 (UniProt P04035) 0.101
FBL (UniProt P22087) 0.13
HMG20A (UniProt Q9NP66) -0.009
HDAC2 (UniProt Q92769) 0.002
GCLM (UniProt P48507) 0.088
H1FX (UniProt Q92522) -0.012
HMGN1 (UniProt P05114) 0.045
GDPD1 (UniProt Q8N9F7) 0.01
IFT74 (UniProt Q96LB3) -0.033
GLCCI1 (UniProt Q86VQ1) 0.023
GSTP1 (UniProt P09211) 0.037
HNRNPF (UniProt P52597) 0.017
HSPA8 (UniProt E9PK54) 0.034
GNPAT (UniProt O15228) 0.03
GTF2E1 (UniProt P29083) 0.007
H2AFX (UniProt P16104) 0.274
FOXK1 (UniProt P85037) 0.355
GABARAPL1 isoform 2 (UniProt Q9H0R8) -0.033
HOOK3 (UniProt Q86VS8) 0.032
FECH isoform 2 (UniProt P22830) 0.048
HPCAL1 (UniProt P37235) 0.057
GOLPH3 (UniProt Q9H4A6) 0.008
HIST2H2BF isoform 2 (UniProt Q5QNW6) 0.223
HDAC7 isoform 5 (UniProt Q8WUI4) -0.008
HEXA (UniProt P06865) 0.004
HDAC6 (UniProt Q9UBN7) -0.164
IFRD2 isoform 2 (UniProt Q12894) 0.082
GSTT1 (UniProt P30711) 0.037
H2AZ1 (UniProt P0C0S5) 0.169
HSD17B12 (UniProt Q53GQ0) -0.012
GNAS (UniProt Q5JWF2) 0.021
GLA (UniProt P06280) -0.017
GLUL (UniProt P15104) -0.003
